Screens from PubChem.
TDP1 cell noCPT – qHTS for Inhibitors of human tyrosyl-DNA phosphodiesterase 1 (TDP1): qHTS in cells in absence of CPT; DT40 Tdp1-/- hTDP1 cells, no CPT, ATP luminescence, 48 h; Potency, µM (series often up to 46.2 µM), without a hit: at the highest dose activity change, negative = growth inhibition, hits mostly inhibitors; 15% of 420,000 active; also: potency is read from the fitted curve at half-maximal effect; % is scaled to controls: 0 for no effect and ±100 for the full control effect; nearly all actives have a fitted effect of over 55% in size
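Camptothecin absent (DMSO only). Human TDP1-complemented DT40 knockout cells, 400 cells/well, 37 °C for minimum 48 hr; ATP measured via CellTiter-Glo, 30 min dark incubation, luminescence.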
TGFb SMAD3 inh – qHTS for Inhibitors of TGF-b; HepG2 CAGA-GFP TGF-b/SMAD3 reporter, GFP fluorescence, 18 h; TGF-beta stimulated, 500 pg/mL final; Potency, µM (doses to about 46.1 µM), inactives show top-dose activity, negative = inhibition, actives largely listed as inhibitors; 1.2% of 410,000 active; AID 588855, 2011; also: potency is read from the fitted curve at half-maximal effect; % is scaled to controls: 0 for no effect and ±100 for the full control effect; nearly all actives have a fitted effect of over 65% in size
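Per well, imaged GFP fluorescence of HEPG2 CAGA-GFP cells gives the signal; cells get compound, then TGF-beta (500 pg/mL final), 18 h at 37 degrees C; %Activity versus -TGF-beta and +DMSO controls.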
TDP1 inh – qHTS Assay for Inhibitors of Tyrosyl-DNA Phosphodiesterase (TDP1); AID 485290, 2010; 0.28% of 350,000 active; recombinant TDP1, AlphaScreen DNA substrate cleavage; Potency, µM (highest dose often 130 µM), for inactives: at the top dose activity change, negative = inhibition, usual class: inhibitors; also: potency is read from the fitted curve at half-maximal effect; % is scaled to controls: 0 for no effect and ±100 for the full control effect; nearly all actives have a fitted effect of over 40% in size
Target sequence (Q9NUW8 whole entry, looked up): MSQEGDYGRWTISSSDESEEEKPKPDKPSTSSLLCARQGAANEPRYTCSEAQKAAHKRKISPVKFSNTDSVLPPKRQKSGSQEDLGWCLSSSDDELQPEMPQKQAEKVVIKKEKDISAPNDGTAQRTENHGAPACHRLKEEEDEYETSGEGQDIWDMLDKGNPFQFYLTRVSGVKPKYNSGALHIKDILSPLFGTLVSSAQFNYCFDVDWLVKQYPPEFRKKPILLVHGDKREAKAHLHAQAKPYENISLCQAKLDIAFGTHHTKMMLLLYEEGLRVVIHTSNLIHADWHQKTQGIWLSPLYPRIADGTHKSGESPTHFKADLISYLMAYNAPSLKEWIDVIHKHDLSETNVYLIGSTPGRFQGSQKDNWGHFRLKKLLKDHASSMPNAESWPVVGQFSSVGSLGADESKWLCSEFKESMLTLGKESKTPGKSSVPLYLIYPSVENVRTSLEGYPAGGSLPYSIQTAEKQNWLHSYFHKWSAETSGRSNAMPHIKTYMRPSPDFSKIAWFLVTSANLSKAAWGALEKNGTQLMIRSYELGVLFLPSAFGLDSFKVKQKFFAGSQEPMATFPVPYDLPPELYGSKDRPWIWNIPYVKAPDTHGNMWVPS
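Recombinant E. coli-expressed Tdp1 (1 nM) preincubated with compound 15 min at RT, then 5'-biotin/3'-phosphotyrosine-FITC DNA substrate (15 nM) added for 5 min. AlphaScreen beads (10 ug/ml) added, 10 min RT; tyrosine-FITC cleavage read as signal loss.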
TDP1 cell CPT – qHTS for Inhibitors of human tyrosyl-DNA phosphodiesterase 1 (TDP1): qHTS in cells in presence of CPT. Potency, µM (top dose mostly 46.2 µM), for inactives: at the top dose activity change, negative = growth inhibition, most hits filed as inhibitors. chicken DT40 Tdp1-/-;hTDP1 cells + 20 nM CPT, ATP luminescence, 48 h. 12% of 420,000 active; also: potency is read from the fitted curve at half-maximal effect; % is scaled to controls: 0 for no effect and ±100 for the full control effect; nearly all actives have a fitted effect of over 55% in size
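Chicken DT40 Tdp1-/- cells stably complemented with human TDP1 were seeded at 400 cells/well in medium containing 20 nM camptothecin, exposed to pin-transferred compounds, and grown at 37 °C for at least 48 hr. Viability was read as ATP luminescence.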
HepG2 viability – qHTS for Inhibitors of TGF-b: Cytotox Counterscreen; HepG2 CAGA-GFP viability, ATP luminescence, 18 h; Potency, µM (titrated, usually from 46.1 µM), inactives show at the highest dose activity change, negative = cytotoxicity, actives largely listed as cytotoxic; 0.76% of 410,000 active; also: potency is read from the fitted curve at half-maximal effect
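HepG2 CAGA-GFP cells (1000/well, DMEM with 1% FBS) received compound, then TGF-beta at 500 pg/mL final, and were incubated 18 hours at 37 degrees C. Viability was read by CellTiter-Glo luminescence. Media-only wells were set as complete cell-killing and DMSO as no toxicity.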
IL-1B inflam inh – qHTS for Inhibitors of Inflammasome Signaling: IL-1-beta AlphaLISA Primary Screen; THP-1 LPS/ATP IL-1B secretion, AlphaLISA, 16 h; stronger effect = lower value; activity change, % at 57.5 µM; 4.7% of 360,000 active; AID 743279, 2014; in the data active = activity change below about -50%; inconclusive = mostly about -30% to -49%; also: % is scaled to controls: 0 for no effect and ±100 for the full control effect
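THP-1 cells pretreated 1 hr with compounds (up to 57.5 uM final), then stimulated with LPS (250 ng/mL final) plus ATP (1.25 mM final); secreted IL-1B measured by AlphaLISA after 16 hr, decreased signal indicating inhibition.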
Active calls of the source: *; [ ] = dose if it differs, or a comment. An excerpt weighted towards active compounds, which were near 19% of everything screened. Unless noted, calls follow the shape of the dose curve; as a rule, active = well fitted curve in the direction sought with a large enough effect; inconclusive = small, poorly fitted or top-dose-only effect, or another doubt; inactive = no such curve, though single readings can be large; an effect the other way counts as inactive or inconclusive.

Cc1cc(NC(=O)Nc2ccc3c(ccn3C)c2)sn1 was read as TDP1 cell noCPT inconclusive, TGFb SMAD3 inh 12.6%, TDP1 inh 12.4%[56.1 µM], TDP1 cell CPT inconclusive, HepG2 viability -7.1% and IL-1B inflam inh -100.2*.
For Cc1noc(C)c1S(=O)(=O)N1CCCC(C(=O)NCCc2ccc(Cl)cc2)C1 (centres undefined) the results were TDP1 cell noCPT inconclusive, TGFb SMAD3 inh 6.9%, TDP1 inh 6.8%, TDP1 cell CPT inconclusive, HepG2 viability 1.7% and IL-1B inflam inh 0.0.
Screening COc1ccc(C)cc1N(CC(=O)NCCSCc1cccc(Cl)c1)S(C)(=O)=O returned TDP1 cell noCPT inconclusive, TGFb SMAD3 inh 4.8%, TDP1 cell CPT 16.4µM*, HepG2 viability 0.6% and IL-1B inflam inh -9.3.
Screening CCC/C=C/c1ccc(CN2C(C(C)C)C(=O)N(Cc3cn(Cc4ccco4)nn3)CCS2(=O)=O)cc1 (centres undefined) returned TDP1 cell noCPT 23.1µM*, TGFb SMAD3 inh 11.2µM*, TDP1 cell CPT inconclusive, HepG2 viability -108.6% and IL-1B inflam inh inconclusive.
`CN(C)C1=NC[C@H](Cc2ccccc2)N1CCCCc1ccccc1` gave TDP1 cell noCPT 20.6µM*, TGFb SMAD3 inh 1.5%, TDP1 inh -6.5%, TDP1 cell CPT inconclusive, HepG2 viability -23.2% and IL-1B inflam inh inconclusive.
`Cc1cc[n+](CC#N)cc1` gave TDP1 cell noCPT 2.4%, TGFb SMAD3 inh -0.7%, TDP1 cell CPT -9.7% and HepG2 viability -5.1%.
COc1cc(OC)c(OC)cc1/C=C/C(=O)c1ccc(NS(=O)(=O)c2ccc(C)cc2)cc1 was read as TDP1 cell noCPT inconclusive, TGFb SMAD3 inh inconclusive, TDP1 inh 4.3%, TDP1 cell CPT inconclusive, HepG2 viability -7.2% and IL-1B inflam inh -59.9*.
`CC(/C=C/C=C/c1ccccc1)=N/NC(=O)CNc1ccccc1C` gave TDP1 cell noCPT inconclusive, TGFb SMAD3 inh -25.8%, TDP1 inh 5.3%, TDP1 cell CPT 10.3µM*, HepG2 viability 7.9% and IL-1B inflam inh 6.1.
For COc1ccccc1C(=O)NCC(=O)OCC(=O)N1CC(C)OC(C)C1 (centres undefined) the results were TDP1 cell noCPT -4.1%, TGFb SMAD3 inh -3.3%, TDP1 inh -11.3%, TDP1 cell CPT -16.9%, HepG2 viability 2.6% and IL-1B inflam inh 14.5.
c1ccc(OCCNc2ccn3nc(-c4ccccc4)cc3n2)cc1 was read as TDP1 cell noCPT inconclusive, TGFb SMAD3 inh inconclusive, TDP1 cell CPT inconclusive, HepG2 viability -33.5% and IL-1B inflam inh 16.0.
Clc1ccc2nc(-c3ccccn3)c(Nc3ccc4c(c3)OCO4)n2c1 was read as TDP1 cell noCPT 20.6µM*, TGFb SMAD3 inh 15.4%, TDP1 inh 13.2%, TDP1 cell CPT inconclusive, HepG2 viability 10.8% and IL-1B inflam inh 6.3.
Screening CCOc1ccc(C2C(C(=O)Nc3ccc(C)cc3C)=C(C)Nc3c(C(=O)Nc4ccc(C)cc4)cnn32)cc1OC (centres undefined) returned TDP1 cell noCPT -6.4%, TGFb SMAD3 inh -18.2%, TDP1 inh 4.2%, TDP1 cell CPT -12.9% and HepG2 viability 3.3%.
For O=C(Nc1nnc(S(=O)(=O)N2CCCc3ccccc32)s1)c1ccccc1Br the results were TDP1 cell noCPT inconclusive, TGFb SMAD3 inh inconclusive, TDP1 inh 3.9%, TDP1 cell CPT inconclusive and HepG2 viability -20.3%.
COc1ccc(N=c2cc(-c3ccc(OC)cc3)oc3ccccc23)cc1 was read as TDP1 cell noCPT 23.1µM*, TGFb SMAD3 inh inconclusive, TDP1 inh 7.9%, TDP1 cell CPT inconclusive and HepG2 viability -11.6%.
Fc1ccc(Cc2cn3cc(-c4ccc(Cl)cc4)nc3s2)cc1 was read as TDP1 cell noCPT -10.3%, TGFb SMAD3 inh -1.2%, TDP1 inh -3.2%, TDP1 cell CPT -15.6% and HepG2 viability -2.9%.
Screening C1CCCCCC2(CCCCC1)OCC(CN1CCOCC1)O2 (centres undefined) returned TDP1 cell noCPT 23.1µM*, TGFb SMAD3 inh -17.4%, TDP1 inh 3.5%, TDP1 cell CPT inconclusive, HepG2 viability 9.8% and IL-1B inflam inh 6.7.
Screening O=C(c1ccc(CS(=O)c2cccc(Cl)c2)o1)N1CCN(C2CCCCC2)CC1 (centres undefined) returned TDP1 cell noCPT -1.8%, TGFb SMAD3 inh 11.3%, TDP1 inh 2.3%, TDP1 cell CPT -27.6%, HepG2 viability -7.4% and IL-1B inflam inh -5.1.
For Cc1ccc(OCC(=O)Nc2ccc(S(=O)(=O)Nc3ccccn3)cc2)c(C)c1 the results were TDP1 cell noCPT 18.4µM*, TGFb SMAD3 inh 2.6%, TDP1 inh 4.6%, TDP1 cell CPT inconclusive, HepG2 viability 0.9% and IL-1B inflam inh -2.8.
`CCCN1CCN(C(=O)Cn2c(-c3cccs3)cc3ccccc32)CC1` gave TDP1 cell noCPT inconclusive, TGFb SMAD3 inh -2.0%, TDP1 inh 6.2%, TDP1 cell CPT inconclusive and HepG2 viability -1.2%.
Screening CC(=O)[C@@H]1[C@@H](C(=O)c2ccc(F)cc2)[C@]2(C(=O)Nc3ccccc32)[C@H]2C=Cc3cc(F)ccc3N12 returned TDP1 cell noCPT inconclusive, TGFb SMAD3 inh -16.2%, TDP1 cell CPT inconclusive, HepG2 viability -29.9% and IL-1B inflam inh -74.1*.
`COc1cc(NS(=O)(=O)c2ccc(C)c(C)c2)c(OC)cc1Cl` gave TDP1 cell noCPT inconclusive, TGFb SMAD3 inh 0.9%, TDP1 inh -3.0%, TDP1 cell CPT 18.4µM*, HepG2 viability -10.0% and IL-1B inflam inh 7.8.
`Cc1ccc(-n2ncc3c(NCc4cccnc4)ncnc32)cc1C` gave TDP1 cell noCPT inconclusive, TGFb SMAD3 inh -16.2%, TDP1 inh 1.1%, TDP1 cell CPT 20.6µM*, HepG2 viability -11.9% and IL-1B inflam inh -19.4.
COC(=O)c1ccc2nc(-c3ccc(C)cc3)c(Cc3ccc(C)cc3)n2c1 was read as TDP1 cell noCPT 16.4µM*, TDP1 cell CPT inconclusive and IL-1B inflam inh 36.9.
`CCCCCCN1C(=O)CC(NC(=O)OCC2c3ccccc3-c3ccccc32)C/C=C\C1C(C)C` (centres undefined) gave TDP1 cell noCPT 14.6µM*, TGFb SMAD3 inh inconclusive, TDP1 inh -0.9%[56.1 µM], TDP1 cell CPT 23.1µM*, HepG2 viability -13.0% and IL-1B inflam inh -4.5.
Screening CCCN1CCN(c2ncnc3sc(C(=O)Nc4c(C)cc(C)cc4C)c(C)c23)CC1 returned TDP1 cell noCPT 10.3µM*, TGFb SMAD3 inh inconclusive, TDP1 inh 6.2%, TDP1 cell CPT 16.4µM* and HepG2 viability -12.7%.
Screening Cc1cc2oc(=O)cc(CN3CCN(c4ccc(Cl)c(Cl)c4)CC3)c2cc1Cl returned TDP1 cell noCPT -0.8%, TGFb SMAD3 inh -22.9%, TDP1 cell CPT -11.8%, HepG2 viability -41.1% and IL-1B inflam inh -8.9.
